PubChem BioAssay (EPA / NIEHS)
Records with an inconclusive call do not appear. Active and inactive are the calls of the source. The calls were made as follows, unless noted: active = hit-call score of the fitted dose curve at least 0.9, where 1 is the maximum; inconclusive = response in the unintended direction; inactive = score below 0.9.

Key:
[1] = ATG_TCF_b_cat_CIS: Attagene CIS-FACTORIAL HepG2 Assay for human T-Cell-Factor with beta-catenin (TCF/b-cat) (AID 2282965; active = hit-call score of the fitted dose curve at least 0.9, where 1 is the maximum; inactive = score below 0.9); conditions: HepG2 TCF/beta-catenin cis-reporter transcription, actives raise or lower the signal
How it was run: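 HepG2 cells transiently transfected with cis-promoter-driven multiplexed reporter units; reporter mRNA measured 24 h after dosing by RT-PCR, FAM labelling, HpaI digestion and capillary electrophoresis. Bidirectional fitting relative to DMSO baseline.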

[2] = ATG_TAL_CIS: Attagene CIS-FACTORIAL HepG2 Assay for human TAL Basal Promoter (AID 2282966; active = hit-call score of the fitted dose curve at least 0.9, where 1 is the maximum; inactive = score below 0.9;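 also: background control endpoint measuring basal TAL promoter reporter mRNA not a specific factor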); conditions: HepG2 Attagene cis-factorial TAL promoter reporter; actives raise or lower the signal
How it was run: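 In this cell-based multiplex, HepG2 liver cells bearing cis-promoter reporter constructs are dosed for 24 hours. Total RNA is reverse-transcribed and amplified, labelled fragments are sized by capillary electrophoresis, and signal changes are fitted bidirectionally versus DMSO.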

[3] = ATG_TGFb_CIS: Attagene CIS-FACTORIAL HepG2 Assay for human Transforming Growth Factor (TGF) (AID 2282967; active = hit-call score of the fitted dose curve at least 0.9, where 1 is the maximum; inactive = score below 0.9); conditions: HepG2 Attagene CIS TGFb reporter, mRNA transcription; actives raise or lower the signal
How it was run: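 Liver HepG2 line, cis-factorial reporter panel, 24 h dosing. Quantitation: RT-PCR products labeled with 6-FAM, cut with HpaI, resolved by capillary electrophoresis; DMSO-referenced bidirectional analysis.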

[4] = ATG_VDRE_CIS: Attagene CIS-FACTORIAL HepG2 Assay for human Vitamin D Receptor Element (VDRE) (AID 2282968; active = hit-call score of the fitted dose curve at least 0.9, where 1 is the maximum; inactive = score below 0.9); conditions: HepG2 VDRE cis-reporter transcription, actives raise or lower the signal
How it was run: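 Transiently transfected HepG2 cells carrying cis-regulated reporter transcription units were exposed for 24 h. Reporter mRNA was measured by RT-PCR with fluorescent labelling and capillary electrophoresis, and fitted in both directions against DMSO.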

[5] = target: Estrogen receptor (Homo sapiens) (UniProt P03372); test: ATG_ERa_TRANS: Attagene TRANS-FACTORIAL HepG2 Assay for human Estrogen Receptor alpha (ERa) (AID 2282970); conditions: HepG2 Attagene TRANS ERa GAL4 reporter, mRNA
Chain of Estrogen receptor (Homo sapiens) (P03372 whole entry, looked up, the tested form may be a part): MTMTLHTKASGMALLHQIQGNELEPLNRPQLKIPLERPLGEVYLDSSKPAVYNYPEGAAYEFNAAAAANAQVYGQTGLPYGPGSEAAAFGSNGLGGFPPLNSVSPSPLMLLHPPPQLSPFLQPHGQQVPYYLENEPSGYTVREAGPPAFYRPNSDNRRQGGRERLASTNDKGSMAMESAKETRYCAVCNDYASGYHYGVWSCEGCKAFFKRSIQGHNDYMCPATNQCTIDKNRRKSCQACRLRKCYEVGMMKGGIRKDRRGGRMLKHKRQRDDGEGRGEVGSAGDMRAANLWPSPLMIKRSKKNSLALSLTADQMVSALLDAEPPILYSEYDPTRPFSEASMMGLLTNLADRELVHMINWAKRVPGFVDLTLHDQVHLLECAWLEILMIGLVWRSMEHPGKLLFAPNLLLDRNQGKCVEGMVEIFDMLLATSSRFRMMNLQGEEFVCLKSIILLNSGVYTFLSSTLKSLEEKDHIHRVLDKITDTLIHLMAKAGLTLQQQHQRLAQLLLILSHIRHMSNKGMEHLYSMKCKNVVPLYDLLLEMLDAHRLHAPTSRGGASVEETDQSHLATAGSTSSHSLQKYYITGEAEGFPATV
How it was run: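 After 24 h of compound treatment, RNA from HepG2 cells bearing transfected GAL4-UAS reporter constructs is converted to cDNA, amplified and fluorescently labelled. Capillary electrophoresis resolves the ERa-linked reporter; DMSO serves as negative control.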

[6] = target: Steroid hormone receptor ERR1 (Homo sapiens) (UniProt P11474); test: ATG_ERRa_TRANS: Attagene TRANS-FACTORIAL HepG2 Assay for human Estrogen-Related Receptor alpha (ERRa) (AID 2282971); conditions: HepG2 Attagene TRANS reporter, ERRa transactivation
Chain of Steroid hormone receptor ERR1 (Homo sapiens) (P11474 whole entry, looked up, the tested form may be a part): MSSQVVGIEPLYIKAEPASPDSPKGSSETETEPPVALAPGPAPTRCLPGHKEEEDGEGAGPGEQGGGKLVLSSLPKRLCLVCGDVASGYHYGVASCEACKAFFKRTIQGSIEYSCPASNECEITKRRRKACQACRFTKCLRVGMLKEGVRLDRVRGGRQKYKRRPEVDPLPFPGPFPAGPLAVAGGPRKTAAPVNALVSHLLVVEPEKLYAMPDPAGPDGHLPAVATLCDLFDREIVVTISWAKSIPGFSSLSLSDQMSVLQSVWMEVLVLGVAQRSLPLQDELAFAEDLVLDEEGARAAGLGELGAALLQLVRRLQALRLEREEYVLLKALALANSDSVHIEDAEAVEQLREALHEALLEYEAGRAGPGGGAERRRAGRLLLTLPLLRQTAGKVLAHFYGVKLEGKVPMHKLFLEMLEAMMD
How it was run: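 Transfected HepG2, 24 h dosing, ERRa-Gal4 chimera driving GAL4-UAS reporter. Readout: reporter mRNA via RT-PCR plus capillary electrophoresis (fluorescence). Positive direction vs DMSO control.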

[7] = target: X-box-binding protein 1 (Homo sapiens) (UniProt P17861); test: ATG_Xbp1_CIS: Attagene CIS-FACTORIAL HepG2 Assay for human X-box Binding Protein 1 (XBP1) (AID 2282972; active = hit-call score of the fitted dose curve at least 0.9, where 1 is the maximum; inactive = score below 0.9); conditions: HepG2 XBP1 cis-element reporter, Attagene multiplex; actives raise or lower the signal
Chain of X-box-binding protein 1 (Homo sapiens) (P17861 whole entry, looked up): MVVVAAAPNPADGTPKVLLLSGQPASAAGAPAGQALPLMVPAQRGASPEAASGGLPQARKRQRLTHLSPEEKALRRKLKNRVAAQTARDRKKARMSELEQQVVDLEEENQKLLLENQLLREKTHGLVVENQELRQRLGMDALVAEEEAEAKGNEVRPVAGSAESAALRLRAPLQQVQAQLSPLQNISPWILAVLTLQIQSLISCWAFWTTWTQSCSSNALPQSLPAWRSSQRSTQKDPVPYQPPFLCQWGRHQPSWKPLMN
How it was run: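 HepG2 cells transiently transfected with multiple cis-element reporter units report endogenous TF activity; 24 h exposure, then reporter mRNA measured by RT-PCR, 6-FAM labelling, HpaI digestion and capillary electrophoresis. Bidirectional fitting versus DMSO.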

[8] = ATG_M_19_TRANS: Attagene TRANS-FACTORIAL HepG2 Assay for M19 Transcription Factor (Internal Marker) (AID 2282974); conditions: HepG2 Attagene TRANS-FACTORIAL M19 internal marker reporter
How it was run: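 Reporter mRNA induction was measured in transfected HepG2 cells 24 h after dosing. Endpoint fitted upward relative to DMSO and serves as a background control within the multiplexed TRANS panel.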

[9] = target: Estrogen-related receptor gamma (Homo sapiens) (UniProt P62508); test: ATG_ERRg_TRANS: Attagene TRANS-FACTORIAL HepG2 Assay for human Estrogen-Related Receptor gamma (ERRg) (AID 2282977); conditions: HepG2 Attagene TRANS reporter, ERRg transactivation;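 also: hits increase reporter signal over DMSO so potencies reflect activators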
How it was run: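 Transfect HepG2 with multiple GAL4-UAS reporter transcription units; dose chemicals 24 h; isolate RNA, reverse-transcribe with oligo(dT), PCR-amplify, label with 6-FAM, digest with HpaI; size fragments by capillary electrophoresis. DMSO serves as negative control.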

[10] = target: Oxysterols receptor LXR-alpha (Homo sapiens) (UniProt Q13133); test: ATG_LXRa_TRANS: Attagene TRANS-FACTORIAL HepG2 Assay for human Liver X Receptor alpha (LXRa) (AID 2282980); conditions: HepG2 Attagene TRANS reporter, LXRa transactivation
Chain of Oxysterols receptor LXR-alpha (Homo sapiens) (Q13133 whole entry, looked up, the tested form may be a part): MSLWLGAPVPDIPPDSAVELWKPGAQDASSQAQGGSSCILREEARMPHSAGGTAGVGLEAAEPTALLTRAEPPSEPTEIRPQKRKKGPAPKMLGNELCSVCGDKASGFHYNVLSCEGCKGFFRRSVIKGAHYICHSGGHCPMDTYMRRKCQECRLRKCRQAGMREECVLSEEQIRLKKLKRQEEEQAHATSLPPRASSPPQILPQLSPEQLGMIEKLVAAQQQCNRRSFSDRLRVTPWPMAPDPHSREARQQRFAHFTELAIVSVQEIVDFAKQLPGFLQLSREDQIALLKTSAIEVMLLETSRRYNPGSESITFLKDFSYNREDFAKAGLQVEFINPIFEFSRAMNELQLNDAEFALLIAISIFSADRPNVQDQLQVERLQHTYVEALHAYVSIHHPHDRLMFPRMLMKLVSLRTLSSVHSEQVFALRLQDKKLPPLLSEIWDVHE
How it was run: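 Read-out: reporter transcript levels by RT-PCR plus capillary electrophoresis, fluorescence intensity. Transiently transfected HepG2, exogenous NR-GAL4 chimera, GAL4-UAS reporters; 24 h compound exposure. Activity = increase over DMSO negative control.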

[11] = ATG_GAL4_TRANS: Attagene TRANS-FACTORIAL HepG2 Assay for GAL4 (Internal Marker) (AID 2282976); conditions: HepG2 Attagene TRANS GAL4 internal marker reporter
How it was run: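 RT-PCR/capillary electrophoresis readout of reporter mRNA. HepG2, transient MRTU transfection (GAL4-UAS reporters), 24 h compound exposure. Background-control endpoint, positive direction vs DMSO baseline.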

[12] = target: Bile acid receptor (Homo sapiens) (UniProt Q96RI1); test: ATG_FXR_TRANS: Attagene TRANS-FACTORIAL HepG2 Assay for Farnesoid X Receptor (FXR) (AID 2282979); conditions: HepG2 Attagene TRANS FXR-GAL4 reporter transcription;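 also: hits raise reporter mRNA above DMSO so AC50 marks FXR activation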
Chain of Bile acid receptor (Homo sapiens) (Q96RI1 whole entry, looked up, the tested form may be a part): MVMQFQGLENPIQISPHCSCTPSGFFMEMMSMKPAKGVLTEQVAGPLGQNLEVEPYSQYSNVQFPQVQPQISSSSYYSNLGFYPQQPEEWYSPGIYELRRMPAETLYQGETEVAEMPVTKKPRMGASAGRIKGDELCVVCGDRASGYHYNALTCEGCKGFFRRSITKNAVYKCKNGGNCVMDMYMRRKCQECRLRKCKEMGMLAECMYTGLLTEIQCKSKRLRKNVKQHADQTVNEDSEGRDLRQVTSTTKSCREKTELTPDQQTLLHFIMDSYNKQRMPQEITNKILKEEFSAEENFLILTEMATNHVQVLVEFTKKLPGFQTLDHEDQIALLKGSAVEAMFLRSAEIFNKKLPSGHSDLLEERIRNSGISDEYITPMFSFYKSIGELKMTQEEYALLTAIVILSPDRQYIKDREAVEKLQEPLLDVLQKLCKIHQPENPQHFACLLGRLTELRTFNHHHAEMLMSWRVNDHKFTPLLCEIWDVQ
How it was run: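 Read-out: fluorescent reporter transcripts quantified by capillary electrophoresis after RT-PCR of total RNA. Source cells were HepG2 transiently carrying chimeric NR-GAL4 plus GAL4-UAS reporter units, dosed 24 h. Activity fitted upward relative to DMSO baseline.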

[13] = target: Oxysterols receptor LXR-beta (Homo sapiens) (UniProt P55055); test: ATG_LXRb_TRANS: Attagene TRANS-FACTORIAL HepG2 Assay for human Liver X Receptor beta (LXRb) (AID 2282981); conditions: HepG2 Attagene TRANS GAL4-LXRb reporter, mRNA
Chain of Oxysterols receptor LXR-beta (Homo sapiens) (P55055 whole entry, looked up, the tested form may be a part): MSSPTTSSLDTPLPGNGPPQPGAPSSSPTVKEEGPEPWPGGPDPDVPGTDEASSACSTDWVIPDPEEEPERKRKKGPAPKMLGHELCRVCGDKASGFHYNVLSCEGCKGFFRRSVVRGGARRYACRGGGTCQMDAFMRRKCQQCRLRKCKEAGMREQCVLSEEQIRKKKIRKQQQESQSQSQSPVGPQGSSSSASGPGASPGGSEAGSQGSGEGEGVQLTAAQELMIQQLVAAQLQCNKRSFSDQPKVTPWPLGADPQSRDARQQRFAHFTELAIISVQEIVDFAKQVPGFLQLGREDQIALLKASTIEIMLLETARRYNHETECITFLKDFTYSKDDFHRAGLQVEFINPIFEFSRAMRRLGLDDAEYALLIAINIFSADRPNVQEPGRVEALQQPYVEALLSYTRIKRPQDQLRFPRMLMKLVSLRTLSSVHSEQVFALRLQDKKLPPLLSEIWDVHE
How it was run: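 HepG2 cells transiently transfected with GAL4-UAS reporter units for chimeric NR-Gal4 proteins, dosed for 24 h. Reporter transcripts measured by RT-PCR and capillary electrophoresis; gain-of-signal fitting relative to DMSO.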

[14] = target: Nuclear receptor subfamily 4 group A member 2 (Homo sapiens) (UniProt P43354); test: ATG_NURR1_TRANS: Attagene TRANS-FACTORIAL HepG2 Assay for human Nuclear Receptor Related Protein 1 (NURR1) (AID 2282985); conditions: HepG2 Attagene TRANS reporter, mRNA readout
Chain of Nuclear receptor subfamily 4 group A member 2 (Homo sapiens) (P43354 whole entry, looked up, the tested form may be a part): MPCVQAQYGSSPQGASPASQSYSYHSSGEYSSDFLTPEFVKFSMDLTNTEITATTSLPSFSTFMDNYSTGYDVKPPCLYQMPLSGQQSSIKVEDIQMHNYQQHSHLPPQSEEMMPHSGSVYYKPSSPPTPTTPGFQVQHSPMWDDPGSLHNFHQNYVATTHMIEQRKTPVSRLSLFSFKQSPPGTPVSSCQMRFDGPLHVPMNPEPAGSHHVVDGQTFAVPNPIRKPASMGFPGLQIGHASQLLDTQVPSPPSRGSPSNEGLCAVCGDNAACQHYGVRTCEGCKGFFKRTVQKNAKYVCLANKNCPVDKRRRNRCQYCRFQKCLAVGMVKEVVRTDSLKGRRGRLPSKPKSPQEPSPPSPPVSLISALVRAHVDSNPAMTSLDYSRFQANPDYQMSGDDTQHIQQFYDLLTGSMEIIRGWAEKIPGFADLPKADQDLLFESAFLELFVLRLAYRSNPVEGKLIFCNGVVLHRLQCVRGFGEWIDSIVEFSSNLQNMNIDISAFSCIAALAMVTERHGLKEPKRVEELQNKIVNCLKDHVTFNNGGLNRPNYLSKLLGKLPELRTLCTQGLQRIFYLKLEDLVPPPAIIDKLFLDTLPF
How it was run: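 HepG2 cells transiently transfected with NURR1-Gal4 chimera and GAL4-UAS reporter units; after 24 hr compound exposure, reporter mRNA quantified by RT-PCR and capillary electrophoresis; gain of signal fitted against DMSO.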

[15] = target: Transcriptional activator Myb (Homo sapiens) (UniProt P10242); test: ATG_Myb_CIS: Attagene CIS-FACTORIAL HepG2 Assay for human Myeloblastosis (Myb) Proto-Oncogene Transcription Factor (AID 2282986; active = hit-call score of the fitted dose curve at least 0.9, where 1 is the maximum; inactive = score below 0.9); conditions: HepG2 Attagene CIS-FACTORIAL Myb reporter transcription; actives raise or lower the signal
Chain of Transcriptional activator Myb (Homo sapiens) (P10242 whole entry, looked up): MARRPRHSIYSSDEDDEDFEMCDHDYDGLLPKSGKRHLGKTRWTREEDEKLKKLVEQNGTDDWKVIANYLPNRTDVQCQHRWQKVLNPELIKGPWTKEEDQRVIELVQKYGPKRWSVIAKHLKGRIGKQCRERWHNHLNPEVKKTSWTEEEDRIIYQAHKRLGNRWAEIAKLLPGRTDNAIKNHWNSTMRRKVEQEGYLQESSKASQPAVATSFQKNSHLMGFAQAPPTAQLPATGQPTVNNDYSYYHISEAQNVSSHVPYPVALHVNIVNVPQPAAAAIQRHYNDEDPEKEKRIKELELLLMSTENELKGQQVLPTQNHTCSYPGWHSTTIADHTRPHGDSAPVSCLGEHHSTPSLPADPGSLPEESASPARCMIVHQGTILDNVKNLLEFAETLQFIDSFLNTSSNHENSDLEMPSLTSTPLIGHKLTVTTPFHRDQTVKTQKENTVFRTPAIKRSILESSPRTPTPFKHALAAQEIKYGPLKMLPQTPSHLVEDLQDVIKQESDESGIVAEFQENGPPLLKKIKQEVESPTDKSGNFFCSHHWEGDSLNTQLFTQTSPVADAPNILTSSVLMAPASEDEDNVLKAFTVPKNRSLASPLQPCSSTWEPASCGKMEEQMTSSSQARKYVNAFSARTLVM
How it was run: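 Transiently transfected HepG2 cells, treated 24 h. Reporter mRNA quantified by RT-PCR/capillary electrophoresis; bidirectional fit relative to DMSO.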

[16] = target: Nuclear receptor subfamily 1 group I member 3 (Homo sapiens) (UniProt Q14994); test: ATG_CAR_TRANS: Attagene TRANS-FACTORIAL HepG2 Assay for human Constitutive Androstane Receptor (CAR) (AID 2282969); conditions: HepG2 Attagene TRANS-FACTORIAL CAR reporter;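 also: activators raise reporter mRNA above DMSO so AC50 marks induction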
Chain of Nuclear receptor subfamily 1 group I member 3 (Homo sapiens) (Q14994 whole entry, looked up, the tested form may be a part): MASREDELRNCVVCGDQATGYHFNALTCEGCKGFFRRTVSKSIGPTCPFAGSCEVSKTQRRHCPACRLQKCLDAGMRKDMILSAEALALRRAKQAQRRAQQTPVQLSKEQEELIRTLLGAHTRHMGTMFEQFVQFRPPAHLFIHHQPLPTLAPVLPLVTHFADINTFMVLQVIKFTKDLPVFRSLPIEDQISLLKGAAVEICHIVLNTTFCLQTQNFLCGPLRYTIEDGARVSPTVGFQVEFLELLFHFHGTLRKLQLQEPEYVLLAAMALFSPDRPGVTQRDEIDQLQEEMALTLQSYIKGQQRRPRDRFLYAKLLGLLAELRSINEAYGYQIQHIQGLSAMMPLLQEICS
How it was run: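 HepG2 cells transiently transfected with GAL4-UAS reporter units; TRANS format reads activity of exogenous chimeric NR-Gal4 protein. After 24 h dosing, reporter mRNA quantified by RT-PCR, 6-FAM labelling and capillary electrophoresis; gain of signal fitted against DMSO.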

[17] = target: Glucocorticoid receptor (Homo sapiens) (UniProt P04150); test: ATG_GR_TRANS: Attagene TRANS-FACTORIAL HepG2 Assay for human Glucocorticoid Receptor (GR) (AID 2282978); conditions: HepG2 Attagene TRANS GR reporter, mRNA transcription;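 also: activators score as hits since higher reporter transcript over DMSO is fitted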
How it was run: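 Reporter transcript levels, detected by fluorescence after RT-PCR and capillary electrophoresis, served as the endpoint. HepG2 cells bearing transfected GAL4-UAS reporters responsive to NR-GAL4 chimeras were incubated with compound 24 h; DMSO defined baseline.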

[18] = ATG_M_06_TRANS: Attagene TRANS-FACTORIAL HepG2 Assay for M06 Transcription Factor (Internal Marker) (AID 2282983); conditions: HepG2 Attagene TRANS M06 internal marker reporter
How it was run: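 After a 24 h chemical treatment of transfected HepG2, RNA underwent DNase I treatment, reverse transcription and reporter-specific PCR; labelled, HpaI-digested products were sized by capillary electrophoresis. Signal increase relative to DMSO defined activity.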

[19] = ATG_M_32_TRANS: Attagene TRANS-FACTORIAL HepG2 Assay for M32 Transcription Factor (Internal Marker) (AID 2282984); conditions: HepG2 Attagene TRANS M32 internal marker reporter;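 also: transcript level of a background control reporter unit measured by RT-PCR and capillary electrophoresis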
How it was run: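 HepG2 cells transiently transfected with GAL4-UAS reporter units, dosed for 24 hours. Reporter mRNA quantified by RT-PCR, 6-FAM labelling, HpaI digestion and capillary electrophoresis; internal-marker signal fitted upward relative to DMSO.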

[20] = target: Hepatocyte nuclear factor 4-alpha (Homo sapiens) (UniProt P41235); test: ATG_HNF4a_TRANS: Attagene TRANS-FACTORIAL HepG2 Assay for human Hepatocyte Nuclear Factor 4 alpha (HNF4a) (AID 2282982); conditions: HepG2 HNF4a transactivation reporter, mRNA readout
Chain of Hepatocyte nuclear factor 4-alpha (Homo sapiens) (P41235 whole entry, looked up, the tested form may be a part): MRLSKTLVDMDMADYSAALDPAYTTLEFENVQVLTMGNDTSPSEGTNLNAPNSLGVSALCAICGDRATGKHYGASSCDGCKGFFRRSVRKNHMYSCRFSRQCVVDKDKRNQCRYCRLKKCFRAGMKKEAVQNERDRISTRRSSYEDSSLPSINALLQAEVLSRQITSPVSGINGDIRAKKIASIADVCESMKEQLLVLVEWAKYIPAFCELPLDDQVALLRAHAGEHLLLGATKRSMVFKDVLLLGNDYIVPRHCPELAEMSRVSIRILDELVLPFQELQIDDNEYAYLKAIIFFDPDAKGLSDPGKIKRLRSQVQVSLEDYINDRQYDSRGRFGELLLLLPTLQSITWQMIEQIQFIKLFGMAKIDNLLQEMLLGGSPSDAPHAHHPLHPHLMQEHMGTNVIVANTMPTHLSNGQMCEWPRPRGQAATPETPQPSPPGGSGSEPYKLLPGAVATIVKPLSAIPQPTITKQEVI
How it was run: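 HepG2 cells transiently transfected with HNF4a-Gal4 chimera and GAL4-UAS reporter units, dosed for 24 h. Reporter mRNA measured by RT-PCR, fluorescent primer extension and capillary electrophoresis; gain-of-signal fitted relative to DMSO.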

Measured: AC50

CCCCCOC(=O)CCCCC
inactive: [1] | [2] | [3] | [4] | [5] | [6] | [7] | [8] | [9] | [10]

CCCCCCCC(=O)OCC
not listed: [10] | [16] | [17] | [18] | [19] | [20]
inactive: all other assays above

CCN1CCCC1=O
not listed: [5] | [6] | [8] | [9] | [11] | [13] | [20]
inactive: all other assays above

COc1cc(C)ccc1O
not listed: [6] | [8] | [9] | [12] | [14] | [19] | [20]
inactive: all other assays above

CCCCOCC(C)O (configuration not stated)
not listed: [6] | [8] | [9] | [11] | [12] | [13] | [17] | [19]
inactive: all other assays above

Cc1cccc(C(C)(C)C)c1O
active: [4] 19.9 µM
not listed: [6] | [8] | [9] | [11] | [12] | [13] | [14] | [19]
inactive: all other assays above

CCCCCCCCCCCCCCCCCCOS(=O)(=O)O
active: [1] 17.3 µM | [4] 51.7 µM | [7] 33.4 µM
not listed: [9] | [11] | [12] | [14] | [16] | [17] | [18]
inactive: all other assays above

Nc1cccc(N)n1
not listed: [5] | [6] | [9] | [10] | [12] | [13] | [15]
inactive: all other assays above

CCCCC(C=O)CC (configuration not stated)
not listed: [5] | [6] | [9] | [10] | [13] | [14] | [18]
inactive: all other assays above

CC(C)COC(=O)CC(C(=O)OCC(C)C)S(=O)(=O)O (configuration not stated)
inactive: [1] | [2] | [3] | [4] | [16] | [8] | [10] | [13] | [14]

CC(C)(CO)COC(=O)C(C)(C)CO
not listed: [9] | [12] | [14] | [16] | [18]
inactive: all other assays above
